Measured values published in PubChem BioAssay.
Calls of active or inactive are those of the source.

Columns and labels:
Albumin (Bos taurus) = Albumin (Bos taurus) (UniProt P02769); test: compounds binding labelled BSA control protein – biochemical, small-molecule microarray, Alexa647 label, 635/667 nm fluorescence, artefact control for SMM control protein annotation, profiling panel (AID 1118); conditions: BSA-A647 binding, fluorescence 635 nm, higher = more signal;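 further: score merges 667 nm emission intensity and signal-to-noise per printed compound spot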
[1] = probe aXIP binding to arrayed compounds – biochemical, NeuroSMM set, 635/667 nm fluorescence, primary screen (AID 1119); conditions: small-molecule microarray, higher = more signal, called active from +8 up or from −8 down;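 further: probe is the protein aXip251-270 applied at 1 µg/mL to compound-printed slides; binding of probe to printed compounds measured as 667 nm fluorescence plus signal to noise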
[2] = probe aNOTCH3 binding on compound microarray – biochemical, small-molecule microarray, 635/667 nm fluorescence, primary screen (AID 1120); conditions: higher = more signal;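 further: probe is a biotin-tagged antibody raised against NOTCH3 rather than NOTCH3 protein; score merges spot fluorescence near 667 nm with spot signal to noise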
[3] = probe aNOTCH2 binding on compound microarray – biochemical, small-molecule microarray, 635/667 nm fluorescence, primary screen (AID 1121); conditions: higher = more signal;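 further: score merges feature fluorescence read at 667 nm with its signal to noise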
[4] = target: Carbonic anhydrase 2 (Homo sapiens) (UniProt P00918); test: compounds binding carbonic anhydrase 2 – biochemical, small-molecule microarray, Alexa647-labelled CAII, profiling panel (AID 1122); conditions: CAII-A647 binding fluorescence, higher = more signal
[5] = COS7 lysate on small-molecule microarray, probe aHis, 635 nm (AID 1123); conditions: COS7 cell lysate, fluorescence, higher = more signal;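 further: z-score combines 667nm fluorescence intensity with signal-to-noise per printed compound spot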
[6] = probe aLAP1 signal on lysate-treated microarray – cell lysate, small-molecule microarray, COS7 lysate, primary screen (AID 1124); conditions: probe aLAP1, fluorescence, higher = more signal;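 further: lysate comes from COS7 cells expressing LAP1 and is applied at 0.3 µg/mL; score merges spot fluorescence near 667 nm with signal-to-noise over triplicate slides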
Sam68 (KHDRBS1) = test: compounds binding KHDRBS1 protein – biochemical, small-molecule microarray, 635 nm fluorescence, primary screen (AID 1125); conditions: higher = more signal;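 further: score merges 667 nm channel intensity with signal to noise over triplicate slides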
[7] = tested on: Chordin-like protein 2 (CHRDL2); test: compounds binding chordin-like 2 – biochemical, small-molecule microarray, 635 nm fluorescence, primary screen (AID 1126); conditions: fluorescence 635 nm, higher = more signal;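 further: printed compound slides probed with Chrdl2 protein at 4 µg/mL for 1 h at 4 C; score merges 667 nm emission intensity with signal to noise over three replicate slides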
[8] = target: Concanavalin-A (Canavalia ensiformis) (UniProt P02866); test: compounds binding concanavalin A lectin – biochemical, small-molecule microarray, Alexa647 label, 635 nm, artefact control for SMM control protein annotation, primary screen (AID 1127); conditions: ConA-A647 binding fluorescence, higher = more signal;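 further: z combines 667 nm emission intensity with signal-to-noise across three replicate slides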
[9] = compounds binding Alexa647 anti-His antibody – biochemical, small-molecule microarray, 635 nm fluorescence, artefact control for SMM control protein annotation, primary screen (AID 1128); conditions: higher = more signal;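 further: score merges feature fluorescence with signal-to-noise for each printed compound spot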
[10] = tested on: Human papillomavirus type 1a E7 protein (residues 1-88); test: HPV1a E7 small-molecule binders, primary screen, biochemical, small-molecule microarray, residues 1-88, 635 nm (AID 1129); conditions: small-molecule microarray binding, fluorescence 635 nm; higher = more signal
[11] = target: Focal adhesion kinase 1 (Homo sapiens) (UniProt Q05397); test: PTK2 protein binding on printed compound slides – biochemical, small-molecule microarray, 635/667 nm fluorescence, BSA, DTT, primary screen (AID 1130); conditions: 635 nm fluorescence, higher = more signal;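 further: composite of spot emission at 667 nm and signal to noise over triplicate slides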
[12] = tested on: Fibrinogen (Alexa647-labelled); test: Alexa647-fibrinogen binding to printed small molecules – biochemical, small-molecule microarray, 635/667 nm fluorescence, artefact control for SMM control-protein annotation, profiling panel (AID 1131); conditions: fibrinogen-A647 binding fluorescence, higher = more signal;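 further: z-score merges 667 nm fluorescence with per-spot signal-to-noise over triplicate slides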
[13] = target: Follistatin (Homo sapiens) (UniProt P19883); test: FST protein binding to printed compounds – biochemical, small-molecule microarray, 635/667 nm fluorescence, primary screen (AID 1132); conditions: 635 nm fluorescence, higher = more signal
[14] = target: Fibroblast growth factor 2 (Homo sapiens) (UniProt P09038); test: basic fibroblast growth factor binding to printed compounds – biochemical, small-molecule microarray, 635/667 nm fluorescence, primary screen (AID 1133); conditions: FGF2, fluorescence 635/667, higher = more signal
[15] = JC-1 mitochondrial potential readout, lung cancer cells – cell-based, A549, JC-1 fluorescence, basal, 24 h, 100 nL, profiling panel (AID 1138); conditions: higher = more signal;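 further: A549 lung adenocarcinoma cells under basal conditions with no added stimulus; test concentration not given here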
Lefty1 = Lefty1 protein binding to printed compounds – biochemical, small-molecule microarray, 635/667 nm fluorescence, primary screen (AID 1139); conditions: fluorescence 635/667, higher = more signal
[16] = tested on: wheat germ agglutinin (Triticum aestivum), Alexa647-labelled; test: Alexa647-WGA lectin binding to printed small molecules – biochemical, small-molecule microarray, 635/667 nm fluorescence, artefact control for SMM control-protein annotation, profiling panel (AID 1140); conditions: WGA-A647 binding, 635 nm fluorescence, higher = more signal;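 further: score merges 667 nm feature emission with signal to noise over triplicate slides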
[17] = target: Luciferin 4-monooxygenase (Photinus pyralis) (UniProt P08659); test: inhibition of purified Photinus pyralis luciferase – biochemical, luminescence, purified enzyme, 2006 set, primary screen (AID 1141); conditions: purified firefly luciferase, SteadyGlo luminescence, 30 min; higher = more signal, called active from +8 up or from −8 down;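 further: cell-free assay with purified firefly luciferase at 100 ng per well in PBS; test concentration not given here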
Sequence of Luciferin 4-monooxygenase (Photinus pyralis) (P08659 whole entry, looked up): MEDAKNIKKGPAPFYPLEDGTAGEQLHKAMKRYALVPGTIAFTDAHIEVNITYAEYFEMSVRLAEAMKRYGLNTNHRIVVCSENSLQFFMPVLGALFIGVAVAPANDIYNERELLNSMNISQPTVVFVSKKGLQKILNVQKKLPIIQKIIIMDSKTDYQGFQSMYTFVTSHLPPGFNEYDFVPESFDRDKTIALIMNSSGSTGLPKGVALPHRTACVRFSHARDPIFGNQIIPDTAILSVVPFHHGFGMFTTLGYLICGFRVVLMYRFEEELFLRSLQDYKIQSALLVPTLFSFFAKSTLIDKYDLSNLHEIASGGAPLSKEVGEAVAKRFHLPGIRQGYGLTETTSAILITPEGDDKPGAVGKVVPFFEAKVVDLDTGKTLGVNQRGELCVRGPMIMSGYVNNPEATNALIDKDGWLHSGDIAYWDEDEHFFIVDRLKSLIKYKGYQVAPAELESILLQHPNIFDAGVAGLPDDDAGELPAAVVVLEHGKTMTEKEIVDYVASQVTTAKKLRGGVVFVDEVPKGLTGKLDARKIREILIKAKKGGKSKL

Sequence of Follistatin (Homo sapiens) (P19883 whole entry, looked up): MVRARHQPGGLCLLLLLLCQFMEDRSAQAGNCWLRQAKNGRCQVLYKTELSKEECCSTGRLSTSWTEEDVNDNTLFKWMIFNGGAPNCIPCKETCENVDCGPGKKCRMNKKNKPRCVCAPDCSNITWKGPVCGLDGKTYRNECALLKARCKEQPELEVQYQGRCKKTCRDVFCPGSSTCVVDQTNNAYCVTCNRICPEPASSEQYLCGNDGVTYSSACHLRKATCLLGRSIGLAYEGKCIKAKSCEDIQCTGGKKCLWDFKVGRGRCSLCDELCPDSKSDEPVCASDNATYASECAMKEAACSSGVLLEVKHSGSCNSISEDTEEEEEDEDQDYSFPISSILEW
Sequence of Fibroblast growth factor 2 (Homo sapiens) (P09038 whole entry, looked up): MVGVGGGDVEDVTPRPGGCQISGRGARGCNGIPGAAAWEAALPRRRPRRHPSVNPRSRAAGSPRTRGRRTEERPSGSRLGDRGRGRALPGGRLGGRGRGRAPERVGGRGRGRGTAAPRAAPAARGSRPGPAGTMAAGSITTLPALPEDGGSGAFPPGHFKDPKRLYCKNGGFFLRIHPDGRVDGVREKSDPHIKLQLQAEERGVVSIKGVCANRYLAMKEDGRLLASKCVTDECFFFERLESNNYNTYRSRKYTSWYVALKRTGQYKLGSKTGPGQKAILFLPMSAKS
Sequence of Focal adhesion kinase 1 (Homo sapiens) (Q05397 whole entry, looked up): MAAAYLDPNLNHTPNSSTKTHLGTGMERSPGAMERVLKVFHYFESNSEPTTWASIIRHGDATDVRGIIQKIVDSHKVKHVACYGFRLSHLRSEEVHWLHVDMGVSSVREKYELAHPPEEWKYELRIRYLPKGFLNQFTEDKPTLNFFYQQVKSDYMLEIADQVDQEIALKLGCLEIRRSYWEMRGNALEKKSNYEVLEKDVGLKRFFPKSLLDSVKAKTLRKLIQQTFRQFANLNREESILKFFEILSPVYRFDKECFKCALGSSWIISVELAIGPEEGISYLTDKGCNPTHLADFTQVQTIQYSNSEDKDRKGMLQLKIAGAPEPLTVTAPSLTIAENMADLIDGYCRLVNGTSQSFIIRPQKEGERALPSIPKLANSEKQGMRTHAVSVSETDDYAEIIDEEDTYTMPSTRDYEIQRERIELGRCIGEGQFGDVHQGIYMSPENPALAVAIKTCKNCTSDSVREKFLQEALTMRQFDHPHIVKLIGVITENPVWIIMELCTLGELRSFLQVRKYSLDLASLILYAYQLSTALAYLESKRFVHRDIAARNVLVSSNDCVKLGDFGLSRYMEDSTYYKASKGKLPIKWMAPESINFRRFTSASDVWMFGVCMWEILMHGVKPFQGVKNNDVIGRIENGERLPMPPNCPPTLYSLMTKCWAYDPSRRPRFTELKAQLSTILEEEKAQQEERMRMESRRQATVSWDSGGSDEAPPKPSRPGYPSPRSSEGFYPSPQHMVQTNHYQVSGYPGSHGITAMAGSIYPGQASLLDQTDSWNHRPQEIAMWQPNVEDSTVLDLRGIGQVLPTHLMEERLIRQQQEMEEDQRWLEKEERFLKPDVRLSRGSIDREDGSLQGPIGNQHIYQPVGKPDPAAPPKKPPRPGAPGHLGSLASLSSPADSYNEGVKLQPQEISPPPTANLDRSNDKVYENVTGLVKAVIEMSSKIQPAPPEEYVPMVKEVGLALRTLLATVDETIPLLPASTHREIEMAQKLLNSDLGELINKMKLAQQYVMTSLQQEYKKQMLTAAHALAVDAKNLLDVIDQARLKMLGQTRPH
Sequence of Concanavalin-A (Canavalia ensiformis) (P02866 whole entry, looked up): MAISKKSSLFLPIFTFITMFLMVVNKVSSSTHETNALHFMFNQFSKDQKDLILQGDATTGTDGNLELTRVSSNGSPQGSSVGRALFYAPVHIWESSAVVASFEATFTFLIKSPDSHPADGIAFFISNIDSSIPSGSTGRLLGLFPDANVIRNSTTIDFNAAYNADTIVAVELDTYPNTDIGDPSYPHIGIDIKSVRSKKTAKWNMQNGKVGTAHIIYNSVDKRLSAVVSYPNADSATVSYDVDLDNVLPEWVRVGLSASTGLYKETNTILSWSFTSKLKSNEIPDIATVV
Sequence of Albumin (Bos taurus) (P02769 whole entry, looked up): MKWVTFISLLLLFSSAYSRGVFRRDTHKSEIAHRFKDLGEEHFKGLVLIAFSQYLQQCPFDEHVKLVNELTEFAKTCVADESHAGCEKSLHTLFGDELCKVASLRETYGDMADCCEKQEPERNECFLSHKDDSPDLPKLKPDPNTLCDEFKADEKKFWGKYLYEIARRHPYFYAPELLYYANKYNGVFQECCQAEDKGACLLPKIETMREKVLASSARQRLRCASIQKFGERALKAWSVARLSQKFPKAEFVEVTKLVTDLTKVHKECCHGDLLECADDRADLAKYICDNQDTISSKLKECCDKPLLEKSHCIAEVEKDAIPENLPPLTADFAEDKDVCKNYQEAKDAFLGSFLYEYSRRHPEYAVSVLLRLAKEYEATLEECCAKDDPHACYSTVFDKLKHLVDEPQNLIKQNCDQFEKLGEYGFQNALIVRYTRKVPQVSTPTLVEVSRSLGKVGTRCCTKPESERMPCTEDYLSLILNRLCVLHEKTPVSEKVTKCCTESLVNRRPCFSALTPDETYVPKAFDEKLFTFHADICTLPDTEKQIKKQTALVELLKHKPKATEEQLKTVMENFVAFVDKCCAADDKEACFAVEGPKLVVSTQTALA

Row | SMILES | composite z-score (Albumin (Bos taurus)) | composite Z-score [1] | composite z-score [2] | composite z-score [3] | composite z-score [4] | composite z-score [5] | composite z-score [6] | composite z-score (Sam68 (KHDRBS1)) | composite z-score [7] | composite z-score [8] | composite z-score [9] | composite z-score [10] | composite z-score [11] | composite z-score [12] | composite z-score [13] | composite z-score [14] | z-score [15] | composite z-score (Lefty1) | composite z-score [16] | z-score [17]
1 | O=C1N(Cc2ccccc2)c2ccccc2[C@@H]2OC(c3ccc(OCCCO)cc3)=N[C@]12Cc1ccccc1 | -0.34 | -0.296 (inactive) | -0.0362 | -0.0146 | 0.607 | 2.23 | -0.327 | 1.3 | 0.29 | 1.11 | 0.205 | 1.24 | 0.623 | 0.787 | 1.12 | 1.12 | -1.31 | 0.183 | 0.849 | -3.86 (inactive)
2 | COCCOC(=O)N1C(=O)[C@@]2(c3cc(C#CCNC(N)=O)ccc31)[C@H](C(=O)N1CCc3cc(OC)c(OC)cc3C1)[C@H]1C(=O)O[C@H](c3ccccc3)[C@H](c3ccccc3)N1[C@@H]2c1ccccc1OCCO | 0.577 | -0.0476 (inactive) | 0.123 | -0.126 | 0.577 | 1.33 | 0.383 | 1.29 | 0.855 | 0.794 | 1.16 | 0.778 | 0.378 | 0.757 | 1.2 | 1.48 | -1.12 | 0.716 | 0.524 | -0.709 (inactive)
3 | CC1CC/C=C\[C@H]2OC34C=CCN(C(C)C)C(=O)[C@H]3N(CCCCCCO)C(=O)[C@@H]4C2C(=O)O1 (stereo not given in full) | -0.0272 | -0.416 (inactive) | -0.268 | -0.145 | 0.889 | -0.63 | -0.0532 | -1.83 | -0.607 | -0.594 | -0.641 | -1.09 | -0.278 | -1.25 | -0.583 | -1.09 | 0.378 | -0.547 | -0.451 | -3.19 (inactive)
4 | CC(C)C(=C=CC[C@H](O)c1ccc(OCCO)cc1)C[C@H](O)c1ccccn1 | 0.449 | 0.168 (inactive) | -0.0044 | -0.13 | 0.513 | 0.619 | 0.864 | 1.19 | -0.237 | -0.057 | 0.923 | 0.955 | 0.104 | 0.3 | 0.135 | -0.139 | 1.51 | 0.334 | 0.0804 | -2.27 (inactive)
5 | C=CC[C@]1(C(=O)NCCN2CCOCC2)N=C(c2ccc(OCCCO)cc2)O[C@H]1c1ccccc1CN=[N+]=[N-] | -0.91 | 0.363 (inactive) | -0.273 | 0.0855 | 0.724 | 1.41 | 0.034 | 0.826 | 1.38 | -0.438 | 0.625 | 1.18 | -0.319 | 0.636 | 1.46 | 1.68 | 2.52 | 0.0118 | 1.03 | -1.37 (inactive)
6 | COc1cc(OC)c(C(O)C2C=CC3C(=O)N(c4ccccc4)C(=O)C3N2Nc2ccccc2)cc1Br (stereo not given) | 0.911 | -0.565 (inactive) | 0.245 | -0.117 | 0.457 | 1.33 | 0.468 | 1.19 | -1.07 | 1.1 | 1.95 | 1.18 | 0.531 | 0.454 | 0.461 | -0.179 | -0.267 | 0.387 | 0.126 | -0.229 (inactive)
7 | CCCCCCc1nc(-c2cc(C)c(OC)c(C)c2)c(C)c2c1[Si](C(C)C)(C(C)C)OC2 | -0.58 | 0.792 (inactive) | -0.165 | -0.209 | -0.146 | 0.0188 | -0.373 | -0.611 | 0.574 | -0.112 | -0.351 | 0.0093 | 0.126 | -0.273 | 0.204 | -0.18 | -0.522 | 0.195 | -0.496 | 0.325 (inactive)
8 | O=C(CS)NCCCCCCNC(=O)[C@H]1C[C@H]2C(=O)N[C@@H](Cc3ccccc3)C(=O)N2[C@H]1c1ccc(O)cc1 | -0.242 | 0.578 (inactive) | -0.423 | -0.0924 | 0.557 | 2.18 | 0.871 | 1.18 | 0.757 | 1.1 | 1.29 | 1.25 | 0.904 | 0.476 | 1.22 | 1.62 | -1.61 | 0.852 | 0.195 | -1.17 (inactive)
